# From PubChem BioAssay AID449762 (Southern Research Specialized Biocontainment Screening …, 2010)
# The whole screen tested about 330,000 compounds, of which about 1,900 (0.58%) were called active. About 4% were inconclusive and are not listed. Not all results are given here. Potency and affinity values are given separately. Unmarked numbers belong to inactive results. No stated cut-off is given here; in the data, inconclusive means inhibition above about 70% without an active follow-up result; inactive means below that.
# Test: M. tuberculosis growth inhibition, HTS (AID 449762);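 further: bacterial growth assessed after seven days of incubation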
# Conditions: M. tuberculosis H37Rv growth inhibition, 7H9 media; at 25 µM; active compounds read high
row,SMILES,inhibition
1,C=CCn1c(C(C)NC(=O)c2cccs2)n[nH]c1=S (stereo not drawn),-3.28%
2,CCC(C)Oc1cc(-c2ccnc(Nc3cccc(Cl)c3)n2)ccn1 (stereo not drawn),63.7%
3,OCCCNc1nccc(-c2cc(Nc3cccc(Cl)c3)ncn2)n1,5.56%
4,Cc1ccc(-c2nnn(CC(=O)N(c3cccc(F)c3)C(C(=O)NC3CCCC3)c3ccncc3)n2)o1 (stereo not drawn),0.25%
5,COCCCNC(=O)CSc1ccc(Cl)cc1,-2.16%
6,CCN(c1ccccc1)S(=O)(=O)c1ccc(OC)c(N=N/C(C(=O)Nc2ccccc2)=C(/C)O)c1,10.8%
7,O=C(NCC(c1ccco1)N1CCOCC1)c1cccc([N+](=O)[O-])c1 (stereo not drawn),1.76%
8,CC[C@H](C)[C@@H](CN[C@H](CCCCNC)CNC)NCC1CCCC1,4.48%
9,CC(C)NCC(O)COC1CCC(C(C)(C)C)CC1 (stereo not drawn),-7.84%
10,Cc1ccc(C2C3=C(CC(C)(C)CC3=O)OC3=C2C(=O)CC(C)(C)C3)cc1,-4.24%
11,Cc1onc(-c2ccccc2)c1C(=O)OCC(=O)N1CCC(C)CC1,-0.29%
12,CSc1nnc(C)c(/C=C/NOCc2ccc(Cl)cc2)n1,-4.59%
13,CCc1ccc2c(c1)cc(CN(C(=S)Nc1ccc(Cl)cc1)C1CC1)c1nnnn12,-13.5%
14,Cn1cnc2cc(NCc3cccs3)ccc21,2.02%
15,Cc1ccccc1-n1cnc2cc(NCc3cccs3)ccc21,59.7%
16,CCn1c(SC(C)C(=O)N2CCOCC2)nc2sc(C)c(C)c2c1=O (stereo not drawn),-0.24%
17,CCC(C)[C@H](NC(=O)C1CC(=O)N(c2ccc3c(c2)OCCO3)C1)C(=O)NC1CCCC1 (stereo partly drawn),-2.76%
18,O=C(O)COc1ccc(NC(=O)c2ccc3c(c2)C(=O)N(C2CCCCC2)C3=O)cc1,-5.81%
19,CN(CCC#N)C(=O)COC(=O)c1ccc2c(c1)C(=O)N(C1CCCCC1)C2=O,11.1%
20,CCC(=O)Nc1ccc2c(c1)C(=O)N(C1CCCCC1)C2=O,12.2%
21,COC(=O)c1ccc2c(c1)C(=O)N(C1CCCCC1)C2=O,48.9%
22,Clc1cccc(C2CCN(Cc3nc(CC4CC4)no3)C2)c1 (stereo not drawn),16.3%
23,COc1ccc(NCc2nnc(SCc3ccc(Cl)cc3)n2-c2ccccc2)cc1,-5.4%
24,CCOC(=O)CSc1nnc(CNc2cccc(Cl)c2)n1-c1ccccc1,-7.68%

row,SMILES,inhibition
1,Cc1ccccc1S(=O)(=O)Cc1ccc(C(=O)NCCCOC(C)C)o1,2.68%
2,CN(CC(=O)Nc1ccccc1Cl)C(=O)COC(=O)c1ccc(=O)n(Cc2ccccc2)n1,0.91%
3,Cc1sc2nc(CN(C(=O)NC3CCCCC3)C3CCCCC3)[nH]c(=O)c2c1C,26.1%
4,CC(=O)N(Cc1nc2sc(C)c(C)c2c(=O)[nH]1)C1CCCC1,-3.15%
5,O=C(Cc1ccc(F)cc1)N(c1ccccc1)C1C=CS(=O)(=O)C1 (stereo not drawn),-6.47%
6,CCn1cc(C2C(C(=O)Nc3cc(C)ccn3)=C(C)NC3=C2C(=O)CC(C)(C)C3)c(C)n1 (stereo not drawn),1.96%
7,CCCCCCn1c(=O)c(C(=O)Nc2ncccc2O)c(O)c2ccccc21,13.4%
8,CCCn1c(=O)c(C(=O)Nc2ncccc2C)c(O)c2ccccc21,18.3%
9,CCN(N=Nc1cccc([N+](=O)[O-])c1)c1cccc([N+](=O)[O-])c1,4.11%
10,CC1(C)CC(=O)C(N=Nc2cccc([N+](=O)[O-])c2)=C(O)C1,0.73%
11,COc1ccc(CCN2C(=O)CSC2c2ccc(F)cc2)cc1 (stereo not drawn),-7.99%
12,Cc1ccc(S(=O)(=O)N(C)c2ccc(C(=O)Nc3ccccn3)cc2)cc1,27.5%
13,COc1ccc(-c2sc3ccc(N4CCOCC4)cc3c2-c2ccc(OC)c(F)c2)cc1,-0.65%
14,Cc1nc(SCc2nc3ccccc3[nH]2)c2oc3cc(Br)ccc3c2n1,0.43%
15,N=c1sccn1CC(=O)Nc1ccc(Cl)cc1[N+](=O)[O-],-3.88%
16,Cc1cc(NC(=O)Cn2ccsc2=N)c([N+](=O)[O-])cc1C,-4.45%
17,CC(Oc1ccccc1)C(=O)N1CCC2(CC1)Oc1ccc(Cl)cc1C(=O)C21CC(c2ccccc2)=NO1 (stereo not drawn),23.6%
18,CC(C)C(=O)N1CCC2(CC1)Oc1ccc(Cl)cc1C(=O)C21CC(c2cccnc2)=NO1 (stereo not drawn),1.87%
19,CN1/C(=C\C(=O)c2ccco2)C(C)(C)c2ccccc21,1.21%
20,CN1/C(=C\C(=O)c2cccnc2)C(C)(C)c2ccccc21,14.2%
21,CCC(C)[C@H](NC(=O)Nc1ccc(S(N)(=O)=O)cc1)C(=O)OC (stereo partly drawn),1.32%
22,O=C(CCl)Nc1ccc(S(=O)(=O)NC2=NCCCCC2)cc1,47.6%
23,COC(=O)c1cc(/C=C/c2ccccc2)[nH]n1,37.7%
24,Cc1cc(NC(=O)/C=C/c2ccccc2)no1,11.4%

row,SMILES,inhibition
1,O=C(c1ccc(C(F)(F)F)cc1)N1CCC(=O)N(C(COCc2ccc(Cl)cc2)Cc2ccccc2)CC1 (stereo not drawn),-0.74%
2,CCSc1nc2ccccc2n1CC(N)=O,-10.4%
3,CC(C)(C(=O)O)c1ccc(C(O)CCCN2CCC(C(O)(c3ccccc3)c3ccccc3)CC2)cc1 (stereo not drawn),6.01%
4,CC(C)(C(=O)O)c1ccc([C@H](O)CCCN2CCC(C(O)(c3ccccc3)c3ccccc3)CC2)cc1,6.89%
5,Cc1ccc2cc(CCNC(=O)c3ccc4c(c3)OCO4)c(=O)[nH]c2c1C,-3.26%
6,Cn1ccc(NC(=O)CCl)n1,57.5%
7,Cn1c(=O)n(C)c2cc(NC(=O)CCl)ccc21,64.7%
8,CSc1ccc(CCNS(=O)(=O)c2c(C)[nH]c(C)c2C(=O)N2CCCCC2)cc1,-2.39%
9,Cc1ccc(NC(=O)C2CCC(CNC(=O)[C@@H]3Cc4ccccc4CN3)CC2)c(C)c1 (stereo partly drawn),7.99%
10,Cn1c(O)c(/C=N/N2CCCCC2)c(=O)[nH]c1=O,-3.56%
11,C=CCSC1=C(C#N)C(c2ccccc2C)CC(=O)N1 (stereo not drawn),1.95%
12,COc1cc2[nH]c(=O)n(C3CCCCC3)c(=O)c2cc1OC,-2.86%
13,COc1c[nH]n(-c2ccccc2)c(=O)c1=O,2%
14,COc1ccc([C@H]2CC(=O)C=C(c3ccc4[nH]ccc4c3)C2)cc1OC,55.7%
15,O=C1C=C(c2ccc3ccccc3c2)C[C@@H](c2ccc(Cl)cc2)C1,19.3%
16,O=C(Nc1ccc(F)c(F)c1)C1CCN(S(=O)(=O)c2cccc3nonc23)CC1,-5.72%
17,Cn1nc(C(=O)Nc2cc(Cl)ccc2N2CCCC2)c2ccccc2c1=O,1.5%
18,CC(=O)Nc1ccc(NC(=O)COc2ccc3c(c2)CCC3)cc1,1.68%
19,Cc1cccnc1NC(=O)COc1ccc2c(c1)CCC2,54.8%
20,O=C(c1ccc2snnc2c1)N1CCCCC1,-3.95%
21,Cc1ccc(N2CC(C(=O)Nc3nccs3)CC2=O)cc1Cl (stereo not drawn),10.9%
22,CCc1nnc(NC(=O)C2CC(=O)N(c3ccc(C)cc3)C2)s1 (stereo not drawn),11.9%
23,COC(=O)/C(C#N)=C/c1c(-c2ccccc2)nc2n1CCS2,-12.2%
24,CCNc1nc(NC(C)C)nc(NS(=O)(=O)c2ccc(N)cc2)n1,-9.39%

row,SMILES,inhibition
1,CC(/C=C/c1ccco1)=N\NC(=O)c1cccnc1,-3.96%
2,O=C(N/N=C/C=C/c1ccccc1)c1cccnc1,-0.94%
3,CC(C)(C)N1CSC(=S)N(Cc2ccccc2)C1,65%
4,CC(C)N1CSC(=S)N(Cc2ccccc2)C1,64.3%
5,COCCN1CSC(=S)N(Cc2ccco2)C1,66.9%
6,S=C1NCN(Cc2ccco2)CN1Cc1ccco1,7.57%
7,O=C(CCN1C(=O)c2ccccc2C1=O)Nc1ccc(F)cc1,-6.8%
8,CN(C)CCCN(C(=O)c1cc(-c2cccs2)nc2ccccc12)c1nc2c(F)cccc2s1,49.4%
9,CN(C)CCCN(C(=O)c1nc2ccccc2s1)c1nc2ccc(F)cc2s1,-11.9%
10,C[C@H](CO)N1C[C@H](C)[C@@H](CN(C)C(=O)NC2CCCCC2)Oc2ccc(NC(=O)Cn3cnnn3)cc2C1=O,4.07%
11,Cc1c(C)c(C)c(CN2CCCC2)c(C)c1C,2.65%
12,CNC(=O)c1ccc(NC(=O)CCc2c(C)noc2C)cc1,-12.4%
13,CC[C@@]12C(=O)N(c3cccc(F)c3)C(=O)N1[C@H](c1ccc(F)cc1)[C@@H]1C(=O)N(C3CCCCC3)C(=O)[C@@H]12,0.17%
14,CC(=O)C1=NN(c2ccccc2)C(c2cccs2)N1c1ccccc1 (stereo not drawn),-3.16%
15,CC(=O)Nc1ccc(N2C(C(C)=O)=NN(c3ccccc3)C2c2cccs2)cc1 (stereo not drawn),1.3%
16,CC(=O)OCC1=C(C(=O)O)N2C(=O)C(NC(=O)C(C)Cn3cc(Cl)cn3)C2SC1 (stereo not drawn),-1.4%
17,CCCSc1nsc(SCCC)c1C#N,-0.55%
18,CN(Cc1ccccc1)C(=O)Cn1c(=O)oc2cc(S(=O)(=O)N3CCCC3)ccc21,-1.71%
19,COc1cc(C2C(C(=O)C(C)(C)C)=C(O)C(=O)N2Cc2ccccc2)ccc1O (stereo not drawn),1.41%
20,COc1cccc(NC(=O)c2oc3ccc(S(=O)(=O)N4CCOCC4)cc3c2C)c1,58%
21,Cc1ccc(NC(=O)c2oc3ccc(S(=O)(=O)N4CCOCC4)cc3c2C)cc1C,-7.43%
